Values joined by “and” are separate entries in the source; they are usually repeats but may differ in a detail not shown here. Equal entries are not always repeated. Records with an inconclusive call do not appear. Values without a mark were called inactive. Active and inactive are the calls of the source. Calls follow the shape of the dose curve; as a rule, active = well fitted activation curve with a large enough effect in the signal ratio (not every such curve was filed as active); inconclusive = small, poorly fitted or top-dose-only effect, or a change in a side signal; inactive = flat fitted curve, though single readings scatter; the % refers to the signal ratio.
Assay: qHTS assay for small molecule activators of the p53 signaling pathway (AID 651743); as to activation: series mostly up to about 92 µM; % of control where 0% means no effect
Conditions: HCT-116 p53RE-bla, beta-lactamase FRET ratio, 16 h; activation: stronger effect = higher value
Description: National Center for Advancing Translational Sciences [NCATS] NIH Chemical Genomics Center [NCGC] U.S. Environmental Protection Agency [EPA] National Institutes of Environmental Health Sciences [NIEHS] National Toxicology Program [NTP] Assay Overview: p53, a tumor suppressor protein, is activated following cellular insult, including DNA damage and other cellular stresses. The activation of p53 regulates cell fate by inducing DNA repair, cell cycle arrest, apoptosis, or cellular senescence. The activation of p53, therefore, is a good indicator of DNA damage and other cellular stresses. The CellSensor p53RE-bla HCT-116 cell line (Invitrogen) contains a stably integrated beta-lactamase reporter gene under control of the p53 response elements. The activation of the report gene under culture conditions can be detected by fluorescence intensity. This cell line can be used to screen chemicals in a 1536-well plate format and to identify agonists that activate p53 signaling pathway.
Assay Protocol Summary: The p53RE-bla cells were dispensed at 4,000 cells/5 ul/well in 1536-well black wall/clear bottom plates using a Multidrop dispenser. After the assay plates were incubated at a 37 C/5% CO2 incubator for 5 hours, 23 nL of compounds dissolved in DMSO, positive controls or DMSO only was transferred to the assay plate by a pin tool. The plates were incubated at 37 C for 16 hours. After 1 uL of LiveBLAzer B/G FRET substrate was added using a Flying Reagent Dispenser, the plates were incubated at room temperature for 2 hours, and fluorescence intensity was measured by an Envision plate reader.
For `CCSC(=O)N1CCCCCC1`, the activation was -3.15% and 2.49%. With `CC(C)(COCC1CO1)COCC1CO1` (stereo not given) the activation was 6.6%. Molecule `Nc1ccc([N+](=O)[O-])cc1N` has an activation of -2.47%. Work on `Clc1ccc(C(Cl)(Cl)Cl)c(Cl)c1` yielded an activation of -0.0334%. Work on `Cc1cc(C)cc(OP(=O)(Oc2cc(C)cc(C)c2)Oc2cc(C)cc(C)c2)c1` yielded an activation of -0.0195%. In the case of `Nc1ccc(Oc2ccc(N)cc2)cc1`, the activation is reported as -4.54% and -10.7%. `C(CCOCC1CO1)COCC1CO1` (stereo not given) showed an activation of 15.9%. `Nc1cc(Cl)cc(Cl)c1` gave an activation of 1.82%. In the case of `CCOC(=O)CC(SP(=O)(OC)OC)C(=O)OCC` (stereo not given), the activation is reported as -0.7% and -2.82%. `O=Cc1ccc(Cl)cc1Cl` gave an activation of -1.2%. In the case of `O=[N+]([O-])c1c(Cl)c(Cl)c(Cl)c(Cl)c1Cl`, the activation is reported as -1.05% and 4.15%. Work on `CCCCCc1cc(O)cc(O)c1` yielded an activation of -2.37%. With `CCOP(=S)(OCC)SCCSCC` the activation was -1.38% and -6.24%. In the case of `S=c1[nH]c2ccccc2[nH]1`, the activation is reported as -4.45%. Work on `Cc1ccc(N)cc1C` yielded an activation of -1.62%. Molecule `CCC/C=N/O` has an activation of 2.09%. In the case of `Clc1ccc(C(c2ccccc2Cl)C(Cl)(Cl)Cl)cc1` (stereo not given), the activation is reported as 0.576% and 10.5%. For `O=C(O)C(Br)Br`, the activation was 6.12%. `Nc1ccccc1-c1ccccc1` gave an activation of -6.93%. `ClC=CCl` gave an activation of -3.46%. In the case of `S=C1NCCN1`, the activation is reported as -4.05% and -5.02%. With `COC(C)(C)C` the activation was -2.31%. In the case of `c1ccc(N=NNc2ccccc2)cc1`, the activation is reported as -4.25% and -0.499%. In the case of `O=[N+]([O-])c1ccccc1CCl`, the activation is reported as -1.05%. In the case of `O=[N+]([O-])c1ccccc1O`, the activation is reported as -2.01%. For `Clc1ccc(Cl)c(Cl)c1`, the activation was -3.13% and -3.99%. In the case of `Cc1ccccc1[N+](=O)[O-]`, the activation is reported as 1.69%. Work on `O=C(O)c1cc(Cl)ccc1Cl` yielded an activation of -4.12%. Work on `ClC(Br)Br` yielded an activation of 6.47%. Work on `Cc1ccc2c(C)cccc2c1` yielded an activation of -0.174%. Molecule `CC(C)(Cl)[N+](=O)[O-]` has an activation of 3.96%. For `Cl/C=C/CCl`, the activation was -2.05%. With `CC(C)[N+](=O)[O-]` the activation was -2.67%. `Nc1ccc(Cl)c(Cl)c1` gave an activation of 0.678%. `C=CCO` gave an activation of -1.01%. In the case of `ClCC(Cl)CCl`, the activation is reported as 2.35% and -2.96%. With `Oc1cc(Cl)c(Cl)c(Cl)c1` the Potency was 44.7 µM (active). With `Nc1ccc(Cc2ccc(N)cc2)cc1` the activation was -1.69% and -2.54%. With `CCOP(=S)(OCC)Oc1nc(Cl)c(Cl)cc1Cl` the activation was 2.38% [middle of 4 runs]. For `OCC(Cl)CCl` (stereo not given), the activation was -0.732%.
Potency is read from the fitted curve at half-maximal effect.
